Experimental data from PubChem BioAssay (Tox21).
Results filed as inconclusive are left out. Where a call stands in place of a potency, no number is given. Active and inactive are the calls of the source. Unless noted, the call rests on the fitted dose curve; in most records, active means well fitted curve in the direction sought with a large enough effect in the repeat runs; inconclusive means weak or mixed curves; inactive means no such curve, though single readings can be large; an effect the other way counts as inactive or inconclusive.

Experiments:
[1] = target: Aryl hydrocarbon receptor (Homo sapiens) (UniProt P35869); test: qHTS assay to identify small molecule that activate the aryl hydrocarbon receptor (AhR) signaling pathway (AID 743085); details: HepG2 AhR-luc (HG2L7.5c1), luciferase, 24 h; series mostly up to 70.3 µM; further: potency means the concentration at half of the fitted maximal effect; nearly all actives have a fitted effect of over 15% in size
In short: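 Steps: seed HepG2-AhR-luc cells; allow 5 h at 37C; pin-transfer test compound or vehicle; incubate 24 h at 37C; add viability dye (30 min, 37C) and read fluorescence; add luciferase substrate (30 min, RT) and read luminescence.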

[2] = qHTS assay to identify small molecule that activate the aryl hydrocarbon receptor (AhR) signaling pathway - cell viability counter screen (AID 743086); details: HepG2-AhR-luc viability, CellTiter-Fluor, 24 h; series mostly up to 70.3 µM;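 further: HepG2 liver cells carrying the AhR DRE luciferase reporter; nearly all actives have a fitted effect of over 45% in size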
In short: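 HepG2-AhR-luc (HG2L7.5c1) cells, 4000/well, were preincubated 5 h at 37C, exposed to compound in qHTS format for 24 hr at 37C, then given CellTiter-Fluor for 30 min; viability was read as fluorescence in the reporter wells.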

[3] = target: Peroxisome proliferator-activated receptor gamma (Homo sapiens) (UniProt P37231); test: qHTS assay to identify small molecule agonists of the peroxisome proliferator-activated receptor gamma (PPARg) signaling pathway (AID 743094; active means well fitted activation curve with a large enough effect in the signal ratio in the repeat runs, not every such curve was filed as active; the % refers to the signal ratio); details: HEK293H PPARg-UAS-bla, beta-lactamase FRET ratio, 17 h; series mostly up to 57 µM
In short: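 Stably transfected HEK293H cells (GeneBLAzer PPARg UAS-bla) were incubated with test substances for 17 h at 37C after a 5 h pre-incubation; beta-lactamase activity was then detected by FRET substrate fluorescence.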

[4] = target: Peroxisome proliferator-activated receptor gamma (Homo sapiens) (UniProt P37231); test: qHTS assay to identify small molecule antagonists of the peroxisome proliferator-activated receptor gamma (PPARg) signaling pathway (AID 743191; calls by dose curve; further: nearly all actives have a fitted effect of over 30% in size); details: HEK293H PPARg-UAS-bla, beta-lactamase ratio, antagonist, 17 h; series mostly up to 62.6 µM
In short: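 GeneBLAzer PPARg UAS-bla HEK293H cells carrying a UAS-driven beta-lactamase reporter were plated at 3000 cells/well, preincubated 5 h at 37C, then given compound for 17 h at 37C; LiveBLAzer B/G FRET substrate was read after 1 h at room temperature.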

[5] = qHTS assay to identify small molecule antagonists of the peroxisome proliferator-activated receptor gamma (PPARg) signaling pathway - cell viability counter screen (AID 743194); details: PPARg-bla HEK293H viability, CellTiter-Glo luminescence, 17 h, co-treated with 50 nM rosiglitazone; series mostly up to 62.6 µM; further: nearly all actives have a fitted effect of over 55% in size
In short: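 PPARg-UAS-bla HEK293H cells were plated, rested 5 h at 37 C, then treated with compounds plus rosiglitazone (50 nM final) for 17 h at 37 C; viability was then read by CellTiter-Glo luminescence after 30 min at room temperature.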

[6] = qHTS assay for small molecule activators of the heat shock response signaling pathway - cell viability counter screen (AID 743209); details: HSE-bla HeLa viability, CellTiter-Glo luminescence, 5 h; series mostly up to 62.6 µM; further: nearly all actives have a fitted effect of over 50% in size
In short: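 Quantitative HTS format, Tox21 10K library. HeLa cells carrying an HSE-driven beta-lactamase reporter were treated 5 h at 37 C, then assessed for viability by CellTiter-Glo luminescence.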

[7] = qHTS assay for small molecule activators of the heat shock response signaling pathway (AID 743210; active means well fitted activation curve with a large enough effect in the signal ratio in the repeat runs, with a control signal flat, not every such curve was filed as active; the % refers to the signal ratio); details: HeLa HSE-bla reporter, beta-lactamase ratio, 5 h; series mostly up to 62.6 µM
In short: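 HSE-bla HeLa cells (beta-lactamase reporter under heat shock response elements) were exposed to compounds for 5 h at 37 C, then loaded with LiveBLAzer B/G FRET substrate for 2.5 h at room temperature before fluorescence reading.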

[8] = qHTS assay for small molecule agonists of the antioxidant response element (ARE) signaling pathway (AID 743202; active means well fitted activation curve with a large enough effect in the signal ratio in the repeat runs, not every such curve was filed as active; the % refers to the signal ratio); details: HepG2 ARE-bla reporter, beta-lactamase FRET, 16 h; series mostly up to 73.3 µM
In short: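 Read-out: LiveBLAzer B/G FRET substrate fluorescence after 2 h at room temperature, following 16 h compound treatment at 37 C of HepG2 cells carrying an ARE-driven beta-lactamase reporter.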

[9] = qHTS assay for small molecule agonists of the antioxidant response element (ARE) signaling pathway - cell viability counter screen (AID 743203; calls by dose curve; further: nearly all actives have a fitted effect of over 55% in size); details: ARE-bla HepG2 viability, CellTiter-Glo luminescence, 16 h; series mostly up to 73.3 µM
In short: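 Cells (ARE-bla HepG2, 2,000/well) receive DMSO-dissolved compounds after a 5 hrs rest. Plates incubate 16 hrs at 37C/5% CO2. CellTiter-Glo luminescence is then recorded after 30 min at room temperature.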

Peroxisome proliferator-activated receptor gamma (Homo sapiens), sequence (P37231 whole entry, looked up): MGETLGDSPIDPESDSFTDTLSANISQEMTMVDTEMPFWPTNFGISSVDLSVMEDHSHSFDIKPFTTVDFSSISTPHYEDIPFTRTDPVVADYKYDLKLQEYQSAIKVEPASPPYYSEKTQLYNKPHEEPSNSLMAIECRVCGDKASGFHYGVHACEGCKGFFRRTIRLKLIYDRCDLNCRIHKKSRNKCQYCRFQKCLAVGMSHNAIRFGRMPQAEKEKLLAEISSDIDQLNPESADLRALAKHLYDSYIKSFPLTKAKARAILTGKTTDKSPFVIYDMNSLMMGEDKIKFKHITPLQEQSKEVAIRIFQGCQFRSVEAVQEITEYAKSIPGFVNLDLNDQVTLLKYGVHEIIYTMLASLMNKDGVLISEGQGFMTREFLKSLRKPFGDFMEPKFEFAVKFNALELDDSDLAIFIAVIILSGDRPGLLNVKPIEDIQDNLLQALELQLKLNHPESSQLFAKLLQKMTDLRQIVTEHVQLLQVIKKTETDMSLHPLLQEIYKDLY
Aryl hydrocarbon receptor (Homo sapiens), sequence (P35869 whole entry, looked up): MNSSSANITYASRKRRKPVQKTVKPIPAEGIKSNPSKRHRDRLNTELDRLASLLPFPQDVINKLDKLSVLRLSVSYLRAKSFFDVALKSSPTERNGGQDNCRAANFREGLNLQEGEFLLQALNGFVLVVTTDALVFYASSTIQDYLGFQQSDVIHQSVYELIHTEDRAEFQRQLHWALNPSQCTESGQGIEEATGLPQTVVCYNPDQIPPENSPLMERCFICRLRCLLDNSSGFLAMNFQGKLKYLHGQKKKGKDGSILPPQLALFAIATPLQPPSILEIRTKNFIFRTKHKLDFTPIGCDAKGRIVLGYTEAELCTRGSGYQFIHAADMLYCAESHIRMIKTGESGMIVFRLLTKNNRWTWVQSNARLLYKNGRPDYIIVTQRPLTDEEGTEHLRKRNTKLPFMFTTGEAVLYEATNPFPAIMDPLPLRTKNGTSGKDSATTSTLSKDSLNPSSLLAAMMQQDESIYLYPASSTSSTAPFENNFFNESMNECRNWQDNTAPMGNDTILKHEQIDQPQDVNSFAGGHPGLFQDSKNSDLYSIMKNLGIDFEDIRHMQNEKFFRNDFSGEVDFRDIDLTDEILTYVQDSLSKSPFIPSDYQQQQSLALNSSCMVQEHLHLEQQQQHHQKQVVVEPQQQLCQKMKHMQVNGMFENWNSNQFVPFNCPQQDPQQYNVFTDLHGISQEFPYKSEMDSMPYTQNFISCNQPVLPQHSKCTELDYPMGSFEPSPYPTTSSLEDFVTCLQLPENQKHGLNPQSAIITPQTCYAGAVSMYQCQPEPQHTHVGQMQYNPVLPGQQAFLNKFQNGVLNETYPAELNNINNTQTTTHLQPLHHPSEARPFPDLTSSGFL

SMILES	Potency [1]	Potency [2]	Potency [3]	Potency [4]	Potency [5]	outcome [6]	outcome [7]	Potency [8]	Potency [9]
CC(=O)Nc1cccc(N)c1	62 µM (active)	inactive	inactive	inactive	inactive	inactive	inactive	–	–
CC(C)C/C=C(\C=O)c1ccccc1	–	inactive	–	inactive	inactive	inactive	inactive	inactive	inactive
COc1ccc(/C(C)=C/C(=O)O)c(OC)c1	–	–	–	–	inactive	inactive	inactive	inactive	inactive
